# Test results taken from the supplement of paper PMC10849652.
# About 7,900 targets were measured; listed, in parts, are those with a hit and a random draw of the rest. About 0.6% of all pairs of compound and target were hits. Values without a mark were called inactive.
# Compound: Cc1sc2c(c1C)C(c1ccc(Cl)cc1)=N[C@@H](CC(=O)OC(C)(C)C)c1nnc(C)n1-2
# Assay: log2 fold change, soluble protein after heating vs DMSO (PISA); higher = thermal stabilisation; K562 cells, 10 uM, 30 min; active = over 0.2 and 3.5 SD of the protein, either way, in both replicates (recomputed)
# Procedure, shortened: (§1)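 K562 cells at 2×10^6 cells/mL were given 10 μM compound for 30 min. Aliquots then went through 3 min of heating across 48°C-58°C, were pooled, and were extracted in PBS with 0.5% NP-40 at 4°C, and the supernatant after 21,000xg for 90 min was quantified by TMTpro 16plex LC-MS/MS with channel sums equalised. Thermal stability relative to control samples, from duplicates, is given as log2 fold change.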
# UniProt P00846, sequence (P00846 whole entry, looked up): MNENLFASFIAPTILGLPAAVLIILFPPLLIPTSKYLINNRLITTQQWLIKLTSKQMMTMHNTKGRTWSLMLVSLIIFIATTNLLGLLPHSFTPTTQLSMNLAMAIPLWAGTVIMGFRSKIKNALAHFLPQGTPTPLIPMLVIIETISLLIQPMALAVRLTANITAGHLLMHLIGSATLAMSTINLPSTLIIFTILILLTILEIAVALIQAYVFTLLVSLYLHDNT
# UniProt Q9UI43, sequence (Q9UI43 whole entry, looked up): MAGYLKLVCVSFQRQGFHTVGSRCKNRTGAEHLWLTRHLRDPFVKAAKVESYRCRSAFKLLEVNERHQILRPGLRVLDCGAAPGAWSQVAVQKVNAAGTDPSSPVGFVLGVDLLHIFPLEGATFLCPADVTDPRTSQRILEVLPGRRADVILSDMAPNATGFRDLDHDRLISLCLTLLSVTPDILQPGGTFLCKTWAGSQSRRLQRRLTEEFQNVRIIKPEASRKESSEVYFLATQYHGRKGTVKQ
# UniProt O60934, sequence (O60934 whole entry, looked up): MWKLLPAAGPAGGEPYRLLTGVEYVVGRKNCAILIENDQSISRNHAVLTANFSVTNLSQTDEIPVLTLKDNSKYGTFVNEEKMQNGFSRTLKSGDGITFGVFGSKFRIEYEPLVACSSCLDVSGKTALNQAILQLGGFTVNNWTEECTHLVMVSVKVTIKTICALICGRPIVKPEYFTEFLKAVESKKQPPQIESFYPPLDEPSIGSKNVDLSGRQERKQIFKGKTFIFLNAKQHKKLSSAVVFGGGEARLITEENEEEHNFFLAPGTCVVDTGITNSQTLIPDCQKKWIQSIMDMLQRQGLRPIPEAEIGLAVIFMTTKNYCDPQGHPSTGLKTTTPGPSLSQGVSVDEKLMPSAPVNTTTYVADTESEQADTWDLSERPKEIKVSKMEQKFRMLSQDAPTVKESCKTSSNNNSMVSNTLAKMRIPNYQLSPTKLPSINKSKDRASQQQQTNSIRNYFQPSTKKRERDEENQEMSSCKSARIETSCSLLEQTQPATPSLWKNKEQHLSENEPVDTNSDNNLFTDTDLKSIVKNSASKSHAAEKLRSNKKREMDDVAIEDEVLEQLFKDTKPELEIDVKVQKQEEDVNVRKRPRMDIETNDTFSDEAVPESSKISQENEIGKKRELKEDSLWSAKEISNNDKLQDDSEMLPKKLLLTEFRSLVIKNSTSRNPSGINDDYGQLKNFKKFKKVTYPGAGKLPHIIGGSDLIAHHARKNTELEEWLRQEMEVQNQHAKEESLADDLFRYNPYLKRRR
# UniProt Q9H4L5, sequence (Q9H4L5 whole entry, looked up): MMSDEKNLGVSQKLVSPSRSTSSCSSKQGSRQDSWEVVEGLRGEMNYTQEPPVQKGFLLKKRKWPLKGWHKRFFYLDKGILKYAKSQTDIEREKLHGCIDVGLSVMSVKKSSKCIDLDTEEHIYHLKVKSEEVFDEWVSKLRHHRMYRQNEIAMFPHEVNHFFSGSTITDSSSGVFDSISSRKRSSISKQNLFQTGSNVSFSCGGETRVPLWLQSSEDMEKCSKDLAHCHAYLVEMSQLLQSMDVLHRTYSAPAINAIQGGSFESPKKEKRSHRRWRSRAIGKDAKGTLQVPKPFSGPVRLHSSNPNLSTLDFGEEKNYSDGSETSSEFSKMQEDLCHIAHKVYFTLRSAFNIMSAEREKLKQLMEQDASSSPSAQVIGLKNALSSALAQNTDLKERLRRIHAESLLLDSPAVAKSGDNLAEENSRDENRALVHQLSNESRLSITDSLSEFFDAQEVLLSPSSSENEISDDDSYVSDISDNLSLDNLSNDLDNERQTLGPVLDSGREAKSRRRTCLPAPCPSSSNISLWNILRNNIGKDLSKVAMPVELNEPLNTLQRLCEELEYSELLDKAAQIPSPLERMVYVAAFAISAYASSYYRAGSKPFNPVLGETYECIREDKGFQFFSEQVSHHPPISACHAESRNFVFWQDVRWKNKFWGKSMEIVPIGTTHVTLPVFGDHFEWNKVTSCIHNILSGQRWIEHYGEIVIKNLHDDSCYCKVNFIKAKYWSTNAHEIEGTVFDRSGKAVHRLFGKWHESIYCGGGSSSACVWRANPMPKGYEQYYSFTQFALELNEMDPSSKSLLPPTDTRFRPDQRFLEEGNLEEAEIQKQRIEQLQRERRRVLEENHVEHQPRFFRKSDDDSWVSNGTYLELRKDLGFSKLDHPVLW
# UniProt Q9ULX3, sequence (Q9ULX3 whole entry, looked up): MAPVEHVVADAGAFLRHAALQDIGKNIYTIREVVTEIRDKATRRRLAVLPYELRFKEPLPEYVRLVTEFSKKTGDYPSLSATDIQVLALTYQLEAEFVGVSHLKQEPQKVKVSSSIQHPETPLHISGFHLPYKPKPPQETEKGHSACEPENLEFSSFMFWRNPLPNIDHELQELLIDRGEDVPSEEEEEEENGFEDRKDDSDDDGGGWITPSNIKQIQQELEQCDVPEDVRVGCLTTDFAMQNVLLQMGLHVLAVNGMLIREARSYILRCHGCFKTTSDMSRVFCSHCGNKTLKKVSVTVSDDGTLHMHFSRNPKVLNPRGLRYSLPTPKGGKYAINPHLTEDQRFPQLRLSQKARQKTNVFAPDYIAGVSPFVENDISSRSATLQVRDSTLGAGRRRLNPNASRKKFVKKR
# UniProt Q15014, sequence (Q15014 whole entry, looked up): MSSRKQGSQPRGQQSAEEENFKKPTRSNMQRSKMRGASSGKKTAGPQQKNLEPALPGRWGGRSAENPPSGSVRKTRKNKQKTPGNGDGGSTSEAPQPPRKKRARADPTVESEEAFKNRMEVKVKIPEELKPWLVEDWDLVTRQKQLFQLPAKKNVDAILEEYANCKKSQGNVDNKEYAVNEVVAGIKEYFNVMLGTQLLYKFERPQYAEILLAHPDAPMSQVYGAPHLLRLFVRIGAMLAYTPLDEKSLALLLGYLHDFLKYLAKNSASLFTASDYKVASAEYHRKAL
# UniProt Q9UK23, sequence (Q9UK23 whole entry, looked up): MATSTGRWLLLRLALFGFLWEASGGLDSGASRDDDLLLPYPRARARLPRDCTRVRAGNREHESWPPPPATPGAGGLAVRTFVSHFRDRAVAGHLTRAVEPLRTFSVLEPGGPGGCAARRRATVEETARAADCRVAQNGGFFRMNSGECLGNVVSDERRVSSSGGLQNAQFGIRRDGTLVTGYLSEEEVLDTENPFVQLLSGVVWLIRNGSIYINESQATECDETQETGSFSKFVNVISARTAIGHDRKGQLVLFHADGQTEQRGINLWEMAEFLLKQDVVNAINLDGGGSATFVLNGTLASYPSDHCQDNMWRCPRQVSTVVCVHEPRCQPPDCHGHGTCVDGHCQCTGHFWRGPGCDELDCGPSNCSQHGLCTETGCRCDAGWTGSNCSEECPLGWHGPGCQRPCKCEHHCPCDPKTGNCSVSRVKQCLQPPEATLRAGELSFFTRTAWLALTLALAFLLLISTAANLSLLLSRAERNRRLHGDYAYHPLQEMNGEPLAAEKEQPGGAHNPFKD
# UniProt Q8N573, sequence (Q8N573 whole entry, looked up): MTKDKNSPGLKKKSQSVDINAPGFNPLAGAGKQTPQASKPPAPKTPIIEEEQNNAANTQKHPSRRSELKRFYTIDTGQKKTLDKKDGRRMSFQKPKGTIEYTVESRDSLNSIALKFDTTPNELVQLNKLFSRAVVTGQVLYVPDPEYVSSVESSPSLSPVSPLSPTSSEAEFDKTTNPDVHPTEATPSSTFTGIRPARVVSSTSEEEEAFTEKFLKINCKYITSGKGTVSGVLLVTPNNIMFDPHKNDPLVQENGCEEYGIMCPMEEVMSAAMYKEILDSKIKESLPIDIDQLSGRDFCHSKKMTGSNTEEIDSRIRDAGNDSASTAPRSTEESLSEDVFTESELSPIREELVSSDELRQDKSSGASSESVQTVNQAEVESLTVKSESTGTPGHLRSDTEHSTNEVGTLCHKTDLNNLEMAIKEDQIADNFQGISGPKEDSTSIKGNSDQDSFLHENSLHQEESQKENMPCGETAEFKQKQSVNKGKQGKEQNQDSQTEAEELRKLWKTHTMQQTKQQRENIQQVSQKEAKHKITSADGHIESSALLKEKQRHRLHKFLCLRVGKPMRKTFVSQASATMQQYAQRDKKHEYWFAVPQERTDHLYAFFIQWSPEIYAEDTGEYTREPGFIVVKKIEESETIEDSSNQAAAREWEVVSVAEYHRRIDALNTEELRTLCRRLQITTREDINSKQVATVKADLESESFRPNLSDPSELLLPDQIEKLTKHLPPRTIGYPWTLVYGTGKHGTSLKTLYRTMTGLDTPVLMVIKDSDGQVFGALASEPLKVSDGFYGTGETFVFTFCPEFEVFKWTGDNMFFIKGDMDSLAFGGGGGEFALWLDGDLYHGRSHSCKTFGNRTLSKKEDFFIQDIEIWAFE
# UniProt Q9Y2X3, sequence (Q9Y2X3 whole entry, looked up): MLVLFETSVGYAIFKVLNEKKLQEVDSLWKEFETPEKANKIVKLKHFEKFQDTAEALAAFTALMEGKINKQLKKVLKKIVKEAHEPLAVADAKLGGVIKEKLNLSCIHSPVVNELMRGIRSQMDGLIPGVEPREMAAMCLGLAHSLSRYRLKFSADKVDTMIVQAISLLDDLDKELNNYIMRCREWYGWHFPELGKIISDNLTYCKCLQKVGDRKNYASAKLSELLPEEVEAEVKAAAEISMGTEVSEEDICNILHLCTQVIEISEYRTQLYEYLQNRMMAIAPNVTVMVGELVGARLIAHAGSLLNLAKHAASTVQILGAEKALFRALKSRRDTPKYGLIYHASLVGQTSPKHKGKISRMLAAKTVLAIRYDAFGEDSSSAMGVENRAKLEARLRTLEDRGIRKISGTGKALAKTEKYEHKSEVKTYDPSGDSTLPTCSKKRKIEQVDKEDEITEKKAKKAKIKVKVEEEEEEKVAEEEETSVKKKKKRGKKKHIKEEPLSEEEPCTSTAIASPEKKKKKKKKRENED
# UniProt Q96MF7, sequence (Q96MF7 whole entry, looked up): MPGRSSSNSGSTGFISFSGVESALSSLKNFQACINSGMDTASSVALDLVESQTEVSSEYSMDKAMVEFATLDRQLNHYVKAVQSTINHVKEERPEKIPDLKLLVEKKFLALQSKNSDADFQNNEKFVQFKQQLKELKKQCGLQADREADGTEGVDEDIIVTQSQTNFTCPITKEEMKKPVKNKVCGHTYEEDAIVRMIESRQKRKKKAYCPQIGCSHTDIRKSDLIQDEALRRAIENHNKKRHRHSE
row,Target,log2 fold change
1,OPHN1 (UniProt O60890),0.008
2,MRPS17 (UniProt Q9Y2R5),0.06
3,"NA, A0A1W2PSA9",0.006
4,NOP58 (UniProt Q9Y2X3),0.068
5,NEK3 (UniProt P51956),-0.032
6,NAGPA (UniProt Q9UK23),-0.004
7,MON1A (UniProt Q86VX9),-0.071
8,MRPL34 (UniProt Q9BQ48),0.058
9,NUMA1 (UniProt Q14980),0.022
10,OXR1 isoform 2 (UniProt Q8N573),-0.035
11,NBN (UniProt O60934),-0.004
12,MRM2 (UniProt Q9UI43),0
13,OSBPL3 (UniProt Q9H4L5),0.292
14,MLH1 (UniProt P40692),-0.109
15,NSMCE2 (UniProt Q96MF7),0.004
16,MSANTD2 (UniProt Q6P1R3),0.028
17,OTUD6B (UniProt Q8N6M0),0.03
18,NOP2 isoform 4 (UniProt P46087),0.409
19,MT-ATP6 (UniProt P00846),-0.223
20,MPHOSPH8 isoform 2 (UniProt Q99549),0.089
21,NUDT7 (UniProt P0C024),-0.047
22,MORF4L2 (UniProt Q15014),0.028
23,NOB1 (UniProt Q9ULX3),0.067
24,MLX (UniProt Q9UH92),0.093
25,MNAT1 (UniProt P51948),0.033
26,NCOR1 (UniProt O75376),0.016
27,MOB2 isoform 3 (UniProt Q70IA6),0.067
28,NUDT6 (UniProt P53370),-0.023

# Compound: c1ccc([C@@H]2C[C@H]2NC2CCNCC2)cc1
# Assay: as above
# Procedure, shortened: as §1
row,Target,log2 fold change
1,OPHN1 (UniProt O60890),0.07
2,NELFCD (UniProt Q8IXH7),0.034
3,MRPS17 (UniProt Q9Y2R5),-0.064
4,"NA, A0A1W2PSA9",0.104
5,NOP58 (UniProt Q9Y2X3),0.031
6,NEK3 (UniProt P51956),-0.094
7,NAGPA (UniProt Q9UK23),0.061
8,MRPL34 (UniProt Q9BQ48),-0.051
9,NUMBL (UniProt Q9Y6R0),-0.009
10,NUMA1 (UniProt Q14980),0.014
11,OXR1 isoform 2 (UniProt Q8N573),-0.101
12,NBN (UniProt O60934),-0.001
13,OSBPL2 (UniProt Q9H1P3),-0.09
14,MRM2 (UniProt Q9UI43),-0.052
15,OSBPL3 (UniProt Q9H4L5),0.14
16,"NA, A0A2R8Y3M9",0.161

row,Target,log2 fold change
1,MLH1 (UniProt P40692),-0.065
2,NSMCE2 (UniProt Q96MF7),-0.017
3,NOLC1 isoform 3 (UniProt Q14978),-0.021
4,OTUD6B (UniProt Q8N6M0),-0.153
5,NOP2 isoform 4 (UniProt P46087),-0.009
6,MT-ATP6 (UniProt P00846),-0.035
7,MPHOSPH8 isoform 2 (UniProt Q99549),0.061
8,MORF4L2 (UniProt Q15014),0.091
9,NOB1 (UniProt Q9ULX3),-0.06
10,MLX (UniProt Q9UH92),-0.011
11,MNAT1 (UniProt P51948),0.068
12,NCOR1 (UniProt O75376),-0.111
13,MOB2 isoform 3 (UniProt Q70IA6),-0.096
14,NUDT6 (UniProt P53370),-0.212
15,MYO19 (UniProt Q96H55),0.088
